Assay outcomes as filed in PubChem BioAssay.
Peg3 prom inh: reduces Peg3 promoter-driven luciferase expression in HeLa; HeLa PEG-Prom luciferase reporter, luminescence, overnight; inhibition, % at 20 µM; 360,000 compounds, 1.7% hits;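 active = inhibition of at least 50% at 20 µM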
CF NFkB inh: blocks PAF-induced NF-kB reporter in cystic fibrosis cells | KKLEB NF-kB-GFP reporter, GFP fluorescence overnight | 360,000 compounds, 0.86% hits | AID 588850 | inhibition, % at 5 µM;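 active = at least 50% inhibition at 5 µM, scaled per plate between neutral and stimulator controls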;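 also: PAF is a Pseudomonas aeruginosa culture filtrate used as stimulus; plate controls were PAF-stimulated DMSO wells for no effect and unstimulated DMSO wells for full effect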
KKLEB tox: reduces viability of KKLEB cystic fibrosis airway cells. 360,000 compounds, 0.36% hits. AID 602141. KKLEB CF airway cells viability, ATPlite luminescence, overnight; hits give low values; cells stimulated with P. aeruginosa culture filtrate. activity change (cytotoxicity), % at 5 µM;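 active = corrected activity change at or below -50% at 5 µM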
PPC-1+TRAIL kill: kills PPC-1 cancer cells in the presence of TRAIL; PPC-1 cells + TRAIL, ATPLite viability luminescence; cell killing (% activity), % at 4 µM or 5 µM; 220,000 compounds, 0.41% hits; AID 1443;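 active = cell killing above 50% in the first pass at 4 µM, then a duplicate retest at 5 µM averaging 50% or more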;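 also: plate controls were cells with TRAIL plus DMSO for no effect and medium-only wells lacking cells for full effect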
C8 TRAIL sens: caspase-8 TRAIL sensitization; inhibition (viability loss, TRAIL sensitization), % at 10 µM; 360,000 compounds, 1% hits; AID 624354; NB7+C8 cells + TRAIL, ATPlite viability luminescence;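 active = compounds causing at least 50% loss of cell viability in the single-dose screen, relative to plate controls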
HIF-2a inh: HIF-2a inhibition. 360,000 compounds, 0.72% hits. 786-0 RCC cells HIF-2a reporter, luciferase luminescence, overnight. inhibition, % at 18.8 µM;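 active = inhibition of the luminescence signal of 40% or more relative to plate controls, in a single-dose primary screen at 18.75 µM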
Mdm2-MdmX confirm: confirmation of inhibitors of human Mdm2/MdmX interaction, set 2; AID 504601; SaOS-2 split-luciferase Mdm2/MdmX complementation, luminescence; shares compounds with HIF-2a inh; 740 compounds, 99% hits; inhibition, % at 8 µM;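 active = mean inhibition of the luminescence signal across two replicates at or above 26 percent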
Target sequence (O15151 whole entry, looked up): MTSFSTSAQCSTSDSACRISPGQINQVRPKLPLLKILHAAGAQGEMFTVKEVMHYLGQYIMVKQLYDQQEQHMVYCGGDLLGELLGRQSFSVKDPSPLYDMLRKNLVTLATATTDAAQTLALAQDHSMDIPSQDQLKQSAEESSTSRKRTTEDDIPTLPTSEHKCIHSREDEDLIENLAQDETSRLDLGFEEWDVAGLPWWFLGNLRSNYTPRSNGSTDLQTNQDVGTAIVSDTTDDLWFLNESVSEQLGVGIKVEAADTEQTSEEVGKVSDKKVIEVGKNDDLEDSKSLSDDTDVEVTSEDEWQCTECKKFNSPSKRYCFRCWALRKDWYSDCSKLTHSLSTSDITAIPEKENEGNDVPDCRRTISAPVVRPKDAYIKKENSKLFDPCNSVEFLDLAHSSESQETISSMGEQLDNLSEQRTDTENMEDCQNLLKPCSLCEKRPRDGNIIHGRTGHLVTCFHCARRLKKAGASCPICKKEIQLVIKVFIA
Target sequence (Q00987 whole entry, looked up): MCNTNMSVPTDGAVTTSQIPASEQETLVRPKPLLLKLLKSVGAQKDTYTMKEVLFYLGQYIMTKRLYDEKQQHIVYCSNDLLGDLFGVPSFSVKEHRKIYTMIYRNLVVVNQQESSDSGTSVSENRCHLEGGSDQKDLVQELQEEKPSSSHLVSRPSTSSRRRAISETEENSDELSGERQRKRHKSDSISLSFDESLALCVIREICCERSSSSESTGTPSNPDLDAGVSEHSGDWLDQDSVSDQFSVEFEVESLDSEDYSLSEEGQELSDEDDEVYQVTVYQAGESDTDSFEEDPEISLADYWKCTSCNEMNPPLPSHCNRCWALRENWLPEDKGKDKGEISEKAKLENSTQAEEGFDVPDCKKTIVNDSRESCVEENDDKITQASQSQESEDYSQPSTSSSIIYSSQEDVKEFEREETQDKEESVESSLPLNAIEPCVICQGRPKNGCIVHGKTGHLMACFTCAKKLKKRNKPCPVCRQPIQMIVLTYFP
HIF-2a inh conf: confirmation of HIF-2a inhibitors. shares compounds with HIF-2a inh. 786-0 RCC cells, HIF-2a luciferase reporter luminescence, overnight. inhibition, % at 18.8 µM. 1,800 compounds, 56% hits. AID 651580;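 active = mean inhibition across four replicates of at least 40 percent at the single tested concentration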
HIF-1a cs: counter-screen for HIF-2a inhibitors: HIF-1a inhibition in MiaPaCa-2 cells | shares compounds with HIF-2a inh | MiaPaCa-2 HIF-1a luciferase reporter, desferoxamine, overnight | inhibition, % at 18.8 µM | 1,800 compounds, 72% hits;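 active = mean inhibition of the reporter signal across four replicates at the single tested dose of 50% or more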
* hit, by the source's call; / = no result shown. Compounds with a hit are over-represented: about 3.1% of the library has one in this group of screens.

SMILES	Peg3 prom inh	CF NFkB inh	KKLEB tox	PPC-1+TRAIL kill	C8 TRAIL sens	HIF-2a inh	HIF-2a inh conf	HIF-1a cs	others
CC(=O)O[C@H]1[C@H]2O[C@]23[C@@H]2CC[C@]4(O)C[C@@H](O)CC[C@]4(C)C2CC[C@]3(C)[C@H]1c1ccc(=O)oc1 (stereo not given in full)	101*	82*	-54*	/	64*	76*	43*	106*	Mdm2-MdmX confirm=87*
C[C@H](NC(=O)N1C[C@H]2C[C@@H](C1)c1cccc(=O)n1C2)C(=O)Nc1ccccc1F	6	13	5	/	4	5	/	/
CC=CC(C)=CC(C)C(=O)CC(O)CC1CC(=O)NC(=O)C1 (stereo not given)	35	26	-12	/	10	30	/	/
CS(=O)(=O)c1ccc(C(=O)N2CCC(C(=O)O)(c3ccccc3)CC2)cc1	-1	-1	-18	/	2	2	/	/
Cc1nc2cc(-c3ccccc3)nn2c(C)c1CCC(=O)N1CCC2(CC1)OCCO2	-41	2	-6	-21	-4	70*	81*	36
COc1ccc(/C=C2\C(=O)NC(=S)N(C)C2=O)cc1C	14	0	0	-11	-3	19	/	/
COC(=O)C1=C(c2ccc(F)cc2OCc2ccccc2)C[C@@H]2CC[C@H]1N2C(=O)NCc1ccc([N+](=O)[O-])cc1	-12	13	-35	/	23	-14	/	/
O=c1[nH]oc2c1CCNC2	-9	-12	-3	/	-5	-1	/	/
COc1cc(/C=C/[N+](=O)[O-])ccc1OC(=O)c1cccnc1	88*	34	1	/	20	42*	54*	45
COc1cc(/C=N/n2cnnc2)ccc1OC(=O)N(C)C	5	2	20	0	-2	7	/	/
O=C1C(Cc2cnc[nH]2)NC(=S)N1c1ccccc1 (stereo not given)	-10	-2	12	/	-10	-6	/	/
CC[C@]12C=CCN3CCC4(c5cc(Br)c(OC)cc5N(C)C4[C@@](O)(C(=O)OC)[C@@H]1OC(C)=O)C32 (stereo not given in full)	12	16	-18	-12	-1	40*	-4	15
COc1cc(OC)c(OC)cc1CNCCc1ccc2c(c1)OCO2	2	-11	-1	/	-14	19	/	/
CC[C@H](C)[C@@H]1NC(=O)CNC(=O)c2csc(n2)[C@H](C(C)(C)O)OC(=O)C(C)(C)[C@H](CCCC(C)(Cl)Cl)OC(=O)c2csc1n2	65*	83*	-91*	/	50*	42*	44*	88*
CC(N)C(=O)NC1C2C(=C(O)CC(O)C2O)C(=O)OC1(C)C(Cl)Cl (stereo not given)	96*	87*	-31	/	35	45*	57*	104*
CC1CCC(C(C)C)C(OC(=O)Cn2c(COc3ccccc3)[n+](C)c3ccccc32)C1 (stereo not given)	95*	74*	-72*	9	53*	-10	/	/	Mdm2-MdmX confirm=102*
